# From PubChem BioAssay AID449762 (Southern Research Specialized Biocontainment Screening …, 2010)
# In all, about 330,000 compounds went through this assay and about 1,900 (0.58%) were called active. Roughly 4% stayed inconclusive and do not appear here. The list is a sample of the results. Measured potencies and affinities stand elsewhere. Values without a mark were called inactive. Cut-off read from the data, not from the text of the source: inconclusive = inhibition above about 70% without an active follow-up result; inactive = below that.
# Experiment: M. tuberculosis growth inhibition, HTS (AID 449762);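 note: bacterial growth assessed after seven days of incubation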
# Settings: M. tuberculosis H37Rv growth inhibition, 7H9 media; at 25 µM; hits give high values
row,Structure (SMILES),inhibition [%]
1,CC(C)Nc1nc(NC(C)C)nc(N(C)C#N)n1,0.57
2,CC(C)Nc1nc(NC(C)C)nc(N(C)C(N)=O)n1,1.68
3,C=CC[C@H](CC(=O)OC(C)(C)C)C(=O)OC[C@H]1CCCN1C(=O)[C@@H](CC=C)CC(=O)N(CCO)Cc1ccccc1,-3.24
4,C[C@H](NC(=O)c1[nH]cnc1C(=O)Nc1cccc(Cl)c1)c1ccccc1,48.7
5,C[C@@H](NC(=O)c1[nH]cnc1C(=O)Nc1cccc(Cl)c1)c1ccccc1,56.8
6,O=C(CN(Cc1ccccc1)C(=O)CNS(=O)(=O)c1ccc(F)cc1)NCC1CCCO1 (stereo not given),-5.05
7,Cc1nn(C)c(C)c1/C=C/C(=O)c1ccccc1,7.75
8,Cc1nn(-c2ccccc2)c(Cl)c1/C=N/NC(N)=O,-5.57
9,O=C(c1cccc(C(F)(F)F)c1)c1c[nH]c(C(=O)NCCCN2CCOCC2)c1,2.14
10,Cc1cc(S(=O)(=O)Nc2ccc3cn[nH]c3c2)c(C)cc1Cl,-3.66
11,O=C(Nc1ccc2[nH]ncc2c1)c1ccccc1Cl,-3.21
12,O=Cc1cc(Br)c(OC(=O)N2CCOCC2)c(Br)c1,5.26
13,Cc1ccc(-c2nn(-c3ccccc3)cc2CO)cc1,4.76
14,OCc1cn(-c2ccccc2)nc1-c1ccc(-c2nn(-c3ccccc3)cc2CO)cc1,0.63
15,CC(C)[C@]1(c2ccc(Cl)cc2)ON(c2ccccc2C(F)(F)F)C1=O,1.98
16,O=C(CCc1nc2ccccc2c(=O)[nH]1)Nc1nnc(SCc2ccc(Cl)cc2)s1,-0.53
17,Cn1ccnc1SCC(=O)NCC(=O)Nc1ccc(F)c(F)c1F,1.26
18,c1ccc(CN2CCC(Nc3nc(-c4cccnc4)nc4ccccc34)CC2)cc1,10.5
19,c1ccc(-c2nc(NC3CCCC3)c3ccccc3n2)cc1,11.8
20,O=C(Nc1ccncc1)c1ccc(Cl)c(Cl)c1,4.84

row,Structure (SMILES),inhibition [%]
1,O=C(Nc1ccc(Cl)c(Cl)c1)c1ccc(Cl)c(Cl)c1,1.7
2,CC(=O)Nc1ccc2nc3ccccc3nc2c1,-9.66
3,O=C(Nc1ccc2nc3ccccc3nc2c1)c1ccccc1,-0.69
4,COc1ccc(C)cc1NC(=O)CN1CCCC1c1ccc2c(c1)OCCCO2 (stereo not given),5.61
5,COc1ccc(NC(=O)CCCCCN2C(=O)c3ccccc3C2=O)c(OC)c1,-6.73
6,C/C(=N\Nc1cccc(Cl)c1)c1ccc(-n2ccnc2)cc1,0.99
7,C/C(=N\Nc1ccccc1Cl)c1ccc(-n2ccnc2)cc1,58.6
8,COc1cccc(-c2cc(C(F)(F)F)c(C#N)c(=O)[nH]2)c1,-9.57
9,Cc1csc(=Nc2ccccc2)n1Cc1ccco1,11.3
10,N#Cc1c(NC(=O)CSc2nnnn2C2CCCCC2)sc2c1CCCC2,-13.1
11,Cn1nnnc1SCC(=O)Nc1nc2c(s1)CCCC2,2.88
12,Cc1ccc(N(CC(=O)NCc2ccco2)C(=O)CCC(=O)Nc2nccs2)c(C)c1,1.4
13,Cc1cc(N2CCC(C(=O)N3CCN(c4cccc(C)c4C)CC3)CC2)n2ncnc2n1,-0.67
14,COc1ccc2cc(C(=O)/C=C/c3cc(OC)c(O)c(OC)c3)ccc2c1,36.1
15,COc1ccc(/C=C/C(=O)c2ccc(OC)cc2OC)cc1,58.4
16,CC(=O)c1cccc(N2C(=NC(=O)CCc3ccccc3)SC3CS(=O)(=O)CC32)c1 (stereo not given),1.65
17,Cc1ccc(S(=O)(=O)NNC(=O)CCC(=O)Nc2ccc(C)cc2C)cc1,5.58
18,COc1cc(SC)ccc1C(=O)OCC(=O)NC1CCCCC1,-4.21
19,CCCCCC1CC(CC(=O)Nc2ccc([N+](=O)[O-])cc2)C(=O)O1 (stereo not given),68.8
20,CCCCCCC1CC(CC(=O)Nc2ccc([N+](=O)[O-])cc2)C(=O)O1 (stereo not given),5.26

row,Structure (SMILES),inhibition [%]
1,O=C(CCNS(=O)(=O)c1ccc(F)c(Cl)c1)NCc1ccccc1F,-9.24
2,O=C(COC(=O)Cc1ccsc1)NCc1ccc(Cl)cc1,8.12
3,Cc1cccc(C(=O)CC(=O)c2cc(Cl)ccc2O)c1,0.28
4,Cc1cc(C)c(C(=O)CC(=O)c2ccccc2Cl)c(O)c1,6.33
5,Cc1ccc(-c2nnc(SCC(=O)N/N=C/c3c(C)nn(-c4ccccc4)c3C)n2-c2ccc(C)cc2)cc1,5.96
6,CCCN1CCN(CC(O)COC(c2ccc(OC)cc2)c2ccc(OC)cc2)CC1 (stereo not given),6.36
7,COc1ccc(CCN(C)CC(O)COC(c2ccc(F)cc2)c2ccc(F)cc2)cc1OC (stereo not given),6.55
8,O=C(NN1CC(C(=O)OCc2ccc(Cl)cc2Cl)CC1=O)c1ccccc1 (stereo not given),-12
9,O=C(c1ccc(C(=O)N2CCN(c3ccccc3F)CC2)nc1)N1CCN(c2ccccc2F)CC1,-7.27
10,CC1(OC(=O)c2cccs2)C(=O)C=C2C=C(c3ccsc3)OC=C2C1=O (stereo not given),-0.64
11,O=C(Nc1ccc(Cn2ccnc2)cc1)c1cccc(C(F)(F)F)c1,7.08
12,O=C(CSC1CCCCC1)Nc1nccs1,-8.08
13,CC(C)C(=O)Nc1ncc(Cc2ccccc2Cl)s1,-0.61
14,O=C(Nc1ncc(Cc2ccccc2Cl)s1)c1ccc([N+](=O)[O-])cc1,10.6
15,COc1ccc(C(=O)OCC(=O)Nc2c(C)cccc2C)cc1,0.88
16,CC1CCCC(NC(=O)CSC2=Nc3ccccc3C3CC=NN23)C1C (stereo not given),11.7
17,Cc1cc(C)n(-c2nc(NCCCN(C)C)c3c4c(sc3n2)CCCC4)n1,9.07
18,Cc1cc(C)n(-c2nc(NCCO)c3c4c(sc3n2)CCCC4)n1,10.4
19,CN1CCN(/N=C/c2ccc(Br)cc2)CC1,2.12
20,O=C(NN=Cc1cccc([N+](=O)[O-])c1)c1cc(-c2cccnc2)nc2ccccc12,5.59
